Here are results for 13 compounds from PubChem BioAssay (Tox21).

Test [1] is described as follows: qHTS assay to identify small molecule antagonists of the sonic hedgehog signaling (Shh) pathway (AID 1259369). Also: nearly all actives have a fitted effect of over 45% in size. Also: potency is read from the fitted curve at half-maximal effect. Put shortly:
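Inhibition of Shh signalling is measured as reduced Gli1-response-element firefly luciferase output in an NIH/3T3-derived stable reporter clone stimulated with conditioned medium for 24hr.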

Test [2] has as its target Estrogen receptor beta (Homo sapiens) (UniProt Q92731). As to the kind of experiment: qHTS assay to identify small molecule agonists of the estrogen receptor beta (ER-beta) signaling pathway (AID 1259377; active = well fitted activation curve with a large enough effect in the signal ratio in the repeat runs, not every such curve was filed as active; the % refers to the signal ratio; also: potency is read from the fitted curve at half-maximal effect). Put shortly:
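ER-beta-UAS-bla HEK293T cells in medium with 2% charcoal-stripped FBS were exposed to compounds for 16 h at 37C. Beta-lactamase reporter activity was read as fluorescence after 2 h with LiveBLAzer B/G FRET substrate at room temperature.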

Test [3] can be described thus: qHTS assay to identify small molecule agonists of the androgen receptor (AR) signaling pathway in the presence of an antagonist - cell viability counter screen (AID 1259379; active = well fitted curve in the direction sought with a large enough effect in the repeat runs; an effect the other way counts as inactive or inconclusive; also: nearly all actives have a fitted effect of over 25% in size; also: potency is read from the fitted curve at half-maximal effect). Put shortly:
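Fluorescence from CellTiter-Fluor, added after 15 hr and read 1 hr later, gave cell viability. Cells were MDA-kb2 exposed to compounds (15 concentrations) in the presence of 3.0uM nilutamide at 37C, 0% CO2.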

Test [4] can be described thus: qHTS assay to identify small molecule agonists of the estrogen receptor beta (ER-beta) signaling pathway - cell viability counter screen (AID 1259380; active = well fitted curve in the direction sought with a large enough effect in the repeat runs; an effect the other way counts as inactive or inconclusive; also: nearly all actives have a fitted effect of over 30% in size; also: potency is read from the fitted curve at half-maximal effect). The method in brief: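 Same-well viability counter screen. Cells: ER-beta-UAS-bla HEK293T, plated 6 hr before compound, in 2% charcoal-stripped FBS. Compound exposure 16 hr, 37C; viability by CellTiter-Glo luminescence after 30 min at room temperature.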

The nature of test [5]: qHTS assay to identify small molecule antagonists of the estrogen receptor beta (ER-beta) signaling pathway - cell viability counter screen (AID 1259382; active = well fitted curve in the direction sought with a large enough effect in the repeat runs; an effect the other way counts as inactive or inconclusive; also: nearly all actives have a fitted effect of over 55% in size; also: potency is read from the fitted curve at half-maximal effect). The method in brief:
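Following a 6 hr plating period, HEK293T cells carrying a UAS-driven beta-lactamase reporter under ER-beta control received compounds and 1nM E2 (final). After 16 hr at 37C and 2 hr substrate loading, CellTiter-Glo luminescence indicated viability.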

The target in test [6] is Estrogen receptor (Homo sapiens) (UniProt P03372). As to the kind of experiment: qHTS assay to identify small molecule agonists of the estrogen receptor alpha (ER-alpha) signaling pathway in the presence of an antagonist (AID 1259383). Also: nearly all actives have a fitted effect of over 15% in size. Also: potency is read from the fitted curve at half-maximal effect. As to activation: top concentration of the series differs between compounds. Put shortly: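 Cells are hormone-deprived for 5 days (charcoal-stripped FBS, no phenol red), plated for 24hr, spiked with 10.0nM ICI-182,780, then dosed at 15 concentrations. After 22hr at 37C, ONE-Glo luminescence reports ERE-luciferase activity.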
Sequence of Estrogen receptor (Homo sapiens) (P03372 whole entry, looked up): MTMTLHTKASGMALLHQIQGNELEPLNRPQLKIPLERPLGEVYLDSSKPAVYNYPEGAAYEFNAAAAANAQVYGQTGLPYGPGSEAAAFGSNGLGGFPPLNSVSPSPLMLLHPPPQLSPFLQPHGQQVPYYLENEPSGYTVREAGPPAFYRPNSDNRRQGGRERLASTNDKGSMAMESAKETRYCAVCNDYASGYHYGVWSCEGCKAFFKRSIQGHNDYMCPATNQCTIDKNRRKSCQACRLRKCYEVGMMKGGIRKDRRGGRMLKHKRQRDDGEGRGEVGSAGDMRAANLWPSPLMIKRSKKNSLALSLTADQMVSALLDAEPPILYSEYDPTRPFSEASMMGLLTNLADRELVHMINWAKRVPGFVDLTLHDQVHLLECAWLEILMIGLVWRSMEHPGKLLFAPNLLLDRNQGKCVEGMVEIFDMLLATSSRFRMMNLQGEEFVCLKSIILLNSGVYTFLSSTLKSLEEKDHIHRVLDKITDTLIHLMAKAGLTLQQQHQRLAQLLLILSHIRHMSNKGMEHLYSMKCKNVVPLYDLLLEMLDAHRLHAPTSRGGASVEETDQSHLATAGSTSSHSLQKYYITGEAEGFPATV

Test [7] concerns the target Estrogen receptor beta (Homo sapiens) (UniProt Q92731). As to the kind of experiment: qHTS assay to identify small molecule antagonists of the estrogen receptor beta (ER-beta) signaling pathway (AID 1259378; active = well fitted inhibition curve with a large enough effect in the signal ratio in the repeat runs, not every such curve was filed as active; the % refers to the signal ratio; also: potency is read from the fitted curve at half-maximal effect). The method in brief:
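ER-beta-UAS-bla HEK293T (GripTite) cells in 2% charcoal-stripped FBS medium were preincubated 6 hr at 37C, dosed with compound, then stimulated with 1 nM E2 (final) for 16 hr; beta-lactamase reporter read by B/G FRET fluorescence after 2 hr substrate loading.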

Test [8] addresses Androgen receptor (Homo sapiens) (UniProt P10275). As to the kind of experiment: qHTS assay to identify small molecule agonists of the androgen receptor (AR) signaling pathway in the presence of an antagonist (AID 1259381). Also: nearly all actives have a fitted effect of over 15% in size. The method in brief: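 Cells are MDA-kb2 (human breast carcinoma, MMTV-luc, AR/GR responsive). Nilutamide is present at 3.0uM final throughout; compounds are added at 15 concentrations and incubated 16hr at 37C before ONE-Glo luminescence detection.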

Test [9] in a line: qHTS assay to identify small molecule agonists or antagonists of the thyroid stimulating hormone receptor (TSHR) signaling pathway - wild type cell line counter screen (AID 1259384). The method in brief:
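Wild-type HEK293 cells were plated 18 h at 37 C/5% CO2, pin-dosed with compound plus Ro20-1724 medium, held 30 min at room temperature, then given cAMP-d2 and anti-cAMP-cryptate; fluorescence was read after 1 h. Fifteen concentrations, triplicate.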

In test [10] the target is Thyrotropin receptor (Homo sapiens) (UniProt P16473). Briefly: qHTS assay to identify small molecule antagonists of the thyroid stimulating hormone receptor (TSHR) signaling pathway (AID 1259385). Also: nearly all actives have a fitted effect of over 20% in size. The method in brief:
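TSHR-HEK293 cells were plated and held 18 h at 37C/5% CO2, then given compound plus Ro20-1724 and stimulated with TSH at 1.5 ng/mL final. After 30 min at room temperature, cAMP was detected with cAMP-d2/anti-cAMP-cryptate (1 h) by fluorescence.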

“And” between values parts separate entries of the source, which are not always exact repeats. Identical values can stand only once. Records with an inconclusive call do not appear. The source made the active and inactive calls. Unless noted, calls follow the shape of the full dose curve.

Sequence of Thyrotropin receptor (Homo sapiens) (P16473 whole entry, looked up): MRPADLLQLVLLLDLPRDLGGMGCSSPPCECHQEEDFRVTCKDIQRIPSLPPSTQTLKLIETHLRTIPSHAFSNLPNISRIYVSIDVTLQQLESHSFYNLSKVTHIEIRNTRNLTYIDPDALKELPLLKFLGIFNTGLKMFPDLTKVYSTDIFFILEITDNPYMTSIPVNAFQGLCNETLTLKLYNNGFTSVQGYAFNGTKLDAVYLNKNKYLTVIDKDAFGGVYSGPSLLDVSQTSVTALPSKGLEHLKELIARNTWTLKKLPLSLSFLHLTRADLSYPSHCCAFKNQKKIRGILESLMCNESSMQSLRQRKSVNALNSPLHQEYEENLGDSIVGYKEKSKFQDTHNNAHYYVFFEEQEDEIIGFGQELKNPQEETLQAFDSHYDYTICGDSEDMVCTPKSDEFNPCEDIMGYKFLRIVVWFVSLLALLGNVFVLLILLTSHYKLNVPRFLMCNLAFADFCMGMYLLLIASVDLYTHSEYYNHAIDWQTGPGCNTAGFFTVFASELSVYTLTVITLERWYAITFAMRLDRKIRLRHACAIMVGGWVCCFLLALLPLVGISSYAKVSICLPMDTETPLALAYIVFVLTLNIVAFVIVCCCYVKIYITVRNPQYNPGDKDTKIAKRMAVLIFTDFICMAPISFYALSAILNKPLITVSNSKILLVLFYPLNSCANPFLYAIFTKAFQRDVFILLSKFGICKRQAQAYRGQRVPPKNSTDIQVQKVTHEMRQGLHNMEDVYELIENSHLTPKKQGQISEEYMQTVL
Sequence of Androgen receptor (Homo sapiens) (P10275 whole entry, looked up): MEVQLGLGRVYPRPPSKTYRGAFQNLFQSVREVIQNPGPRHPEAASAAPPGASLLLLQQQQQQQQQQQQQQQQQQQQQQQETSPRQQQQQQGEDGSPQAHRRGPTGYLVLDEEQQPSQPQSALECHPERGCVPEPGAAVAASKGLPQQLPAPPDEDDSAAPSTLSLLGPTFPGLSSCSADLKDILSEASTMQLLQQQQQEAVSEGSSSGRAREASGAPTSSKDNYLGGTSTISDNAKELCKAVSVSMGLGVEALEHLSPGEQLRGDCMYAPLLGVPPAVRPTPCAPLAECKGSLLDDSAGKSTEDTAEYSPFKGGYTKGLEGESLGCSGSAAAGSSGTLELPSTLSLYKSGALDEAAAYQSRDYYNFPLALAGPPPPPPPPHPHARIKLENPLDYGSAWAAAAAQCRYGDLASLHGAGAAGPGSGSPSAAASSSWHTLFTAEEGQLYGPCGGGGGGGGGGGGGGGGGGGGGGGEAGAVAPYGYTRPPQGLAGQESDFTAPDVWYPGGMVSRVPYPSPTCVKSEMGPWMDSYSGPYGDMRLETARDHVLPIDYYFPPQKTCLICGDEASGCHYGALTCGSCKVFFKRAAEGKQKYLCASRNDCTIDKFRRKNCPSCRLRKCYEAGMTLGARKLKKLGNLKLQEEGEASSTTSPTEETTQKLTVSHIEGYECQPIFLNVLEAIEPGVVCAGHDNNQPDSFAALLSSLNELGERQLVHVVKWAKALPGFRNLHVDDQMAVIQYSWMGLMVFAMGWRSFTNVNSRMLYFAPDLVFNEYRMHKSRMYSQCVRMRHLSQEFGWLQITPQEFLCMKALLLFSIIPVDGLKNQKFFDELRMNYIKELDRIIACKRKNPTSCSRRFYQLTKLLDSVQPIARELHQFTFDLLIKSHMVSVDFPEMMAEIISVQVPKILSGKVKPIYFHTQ
Sequence of Estrogen receptor beta (Homo sapiens) (Q92731 whole entry, looked up): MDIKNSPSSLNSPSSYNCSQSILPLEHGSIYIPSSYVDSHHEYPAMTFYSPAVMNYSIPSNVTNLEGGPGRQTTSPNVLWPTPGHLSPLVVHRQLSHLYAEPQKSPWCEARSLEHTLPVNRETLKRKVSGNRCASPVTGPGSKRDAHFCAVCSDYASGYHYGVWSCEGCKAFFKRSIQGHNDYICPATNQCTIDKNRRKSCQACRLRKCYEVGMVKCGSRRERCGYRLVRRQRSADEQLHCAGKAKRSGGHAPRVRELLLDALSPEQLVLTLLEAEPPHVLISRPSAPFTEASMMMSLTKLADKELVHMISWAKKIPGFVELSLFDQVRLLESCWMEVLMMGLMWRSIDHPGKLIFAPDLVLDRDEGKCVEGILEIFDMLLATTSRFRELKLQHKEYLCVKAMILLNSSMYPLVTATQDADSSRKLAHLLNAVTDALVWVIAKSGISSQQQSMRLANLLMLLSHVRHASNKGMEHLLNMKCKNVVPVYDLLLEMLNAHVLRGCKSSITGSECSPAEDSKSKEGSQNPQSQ

Consider `FC(F)(F)c1ccccc1Cl`, for which the Potency result in test [1], in test [2], in test [3], in [4], in test [5] and in test [6] was “inactive” in each case.
In the case of `c1cc(N(CC2CO2)CC2CO2)ccc1Cc1ccc(N(CC2CO2)CC2CO2)cc1` (stereo unspecified), the Potency in test [1] was 15.4 µM (active); in test [7], 27.3 µM (active). For the same compound, the Potency result in [4], in test [8], in test [5] and in [6] was “inactive” in each case. For the same compound, the outcome in [9] was inactive.
`O=Cc1c2ccccc2c(Cl)c2ccccc12`: the Potency result in test [1], in test [7], in [4], in test [5] and in test [6] was “inactive” in each case.
`COc1ccccc1NC(=O)c1cc2ccccc2cc1O`: the figures for the Potency in [1], in [7] and in test [4] were 27.3 µM (active), 17.2 µM (active) and 54.5 µM (active), respectively. Besides, the Potency entry in test [8] and in test [6] was “inactive” each time. Also, the result in test [9] was inactive.
Consider `Clc1cc(Cl)nc(Cl)n1`, for which the Potency entry in test [1], in test [2], in test [7], in test [4], in [5] and in test [10] was “inactive” in each case. Moreover, the call in test [9] was inactive.
Consider `O=C(O)CCC(=O)C(=O)O`, for which the Potency result in test [1], in test [2], in test [3], in test [4], in [5] and in test [6] was “inactive” each time. The outcome in test [9] was inactive.
With `O=C(OC(=O)c1ccccc1)c1ccccc1`, the Potency result in [1], in test [7], in [3], in test [4], in test [8] and in [5] was “inactive” throughout. Besides, the Potency result in test [6] and in test [10] was “inactive” throughout. Besides, in test [9], the call was inactive.
As to `C[C@]12CC[C@@H]3c4ccc(O)cc4CC[C@H]3[C@@H]1CC[C@@H]2OC(=O)CCC1CCCC1`, the Potency is 13.3 µM (active) in test [1]; 2.2 nM (active) and 2.7 nM (active) in test [2]; 61.1 µM (active) and 29.8 µM (active) in [4]; 4.9 nM (active) and 4.2 nM (active) in test [6]. Besides, the Potency result in [3], in test [5] and in [10] was “inactive” each time. Also, the result in test [9] was inactive.
For the compound `CC1(CN2CCC(n3c(=O)[nH]c4ccccc43)CC2)OCc2ccccc2-n2cccc21` (stereo unspecified), the Potency was 23.7 µM (active) in [1], 29.8 µM (active) in test [3], 23.7 µM (active) in test [4] and 29.8 µM (active) in test [5]. Further, the Potency result in test [2], in test [6] and in [10] was “inactive” each time. Besides, the outcome in [9] was inactive.
With `C=C/C(C)=C/C/C=C(\C)CCC=C(C)C`, the Potency in [1] is 27.3 µM (active). The Potency entry in [2], in test [3], in test [5] and in [6] was “inactive” each time. Also, in [9], the result was inactive.
Consider `CCCCN1CCCC1C(=O)Nc1c(C)cc(C)cc1C` (stereo unspecified), for which the Potency entry in test [1], in [2], in test [3], in test [4], in test [5] and in [6] was “inactive” throughout. In test [9], the compound was classed as inactive.
Take `CCC(C)(C)OC`: the Potency result in [1], in test [2], in test [3], in [4], in test [5] and in test [6] was “inactive” in each case. The Potency result in [10] was “inactive”. Also, the result in test [9] was inactive.
For the compound `CCC1CO1` (stereo unspecified), the Potency entry in test [1], in test [7], in test [3], in test [4], in test [5] and in test [10] was “inactive” each time. Moreover, the outcome in [9] was inactive.
